Data taken from ChEMBL document CHEMBL1961873, “Compounds: GSK PKIS; Assays: Nanosyn kinase panel” (2012).

Columns and labels:
[1] = target: Tyrosine-protein kinase CSK (Homo sapiens) (UniProt P41240); details: at 1 µM;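 further: each value is an averaged inhibition reading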
[2] = target: T1, Discoidin domain-containing receptor 2 (Homo sapiens) (UniProt Q16832); details: at 0.1 µM
T1 sequence (whole entry): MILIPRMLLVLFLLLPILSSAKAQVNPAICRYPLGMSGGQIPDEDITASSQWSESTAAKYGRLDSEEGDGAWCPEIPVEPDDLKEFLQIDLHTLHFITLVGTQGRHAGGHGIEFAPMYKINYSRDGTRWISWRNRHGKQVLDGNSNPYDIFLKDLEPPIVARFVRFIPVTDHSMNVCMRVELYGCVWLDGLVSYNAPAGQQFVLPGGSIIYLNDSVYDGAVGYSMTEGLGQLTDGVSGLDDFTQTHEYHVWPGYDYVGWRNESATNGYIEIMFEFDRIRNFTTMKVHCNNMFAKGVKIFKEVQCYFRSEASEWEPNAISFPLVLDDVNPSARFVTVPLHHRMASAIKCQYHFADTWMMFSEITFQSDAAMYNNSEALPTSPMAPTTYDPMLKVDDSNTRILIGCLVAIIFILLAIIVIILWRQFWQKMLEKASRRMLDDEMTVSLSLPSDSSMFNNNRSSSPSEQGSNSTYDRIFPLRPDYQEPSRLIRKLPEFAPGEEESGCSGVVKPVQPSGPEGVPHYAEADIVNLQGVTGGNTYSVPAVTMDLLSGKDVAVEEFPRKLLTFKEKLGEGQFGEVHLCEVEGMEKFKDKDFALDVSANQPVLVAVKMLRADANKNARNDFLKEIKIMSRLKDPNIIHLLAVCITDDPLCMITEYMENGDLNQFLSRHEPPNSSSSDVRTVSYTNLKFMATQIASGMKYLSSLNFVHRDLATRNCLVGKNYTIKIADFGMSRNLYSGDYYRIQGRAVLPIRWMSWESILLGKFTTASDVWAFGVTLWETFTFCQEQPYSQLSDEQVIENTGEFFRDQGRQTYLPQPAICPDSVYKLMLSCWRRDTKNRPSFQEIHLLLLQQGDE

[3] = target: T1, Discoidin domain-containing receptor 2 (Homo sapiens); details: at 1 µM
[4] = target: Epidermal growth factor receptor (Homo sapiens) (UniProt P00533); details: at 0.1 µM
[5] = target: Epidermal growth factor receptor (Homo sapiens) (UniProt P00533); details: at 1 µM
[6] = test system: Epidermal growth factor receptor (Homo sapiens), P00533 [L858R]; details: at 0.1 µM
[7] = test system: Epidermal growth factor receptor (Homo sapiens), P00533 [L858R]; details: at 1 µM
[8] = test system: Epidermal growth factor receptor (Homo sapiens), P00533 [L861Q]; details: at 0.1 µM
[9] = test system: Epidermal growth factor receptor (Homo sapiens), P00533 [L861Q]; details: at 1 µM
[10] = test system: Epidermal growth factor receptor (Homo sapiens), P00533 [T790M]; details: at 0.1 µM
[11] = test system: Epidermal growth factor receptor (Homo sapiens), P00533 [T790M]; details: at 1 µM
[12] = test system: Epidermal growth factor receptor (Homo sapiens), P00533 [L858R,T790M]; details: at 0.1 µM
[13] = test system: Epidermal growth factor receptor (Homo sapiens), P00533 [L858R,T790M]; details: at 1 µM
[14] = target: Ephrin type-A receptor 2 (Homo sapiens) (UniProt P29317); details: at 0.1 µM
[15] = target: Ephrin type-A receptor 2 (Homo sapiens) (UniProt P29317); details: at 1 µM
[16] = target: T2, Ephrin type-A receptor 3 (Homo sapiens) (UniProt P29320); details: at 0.1 µM
T2 sequence (whole entry): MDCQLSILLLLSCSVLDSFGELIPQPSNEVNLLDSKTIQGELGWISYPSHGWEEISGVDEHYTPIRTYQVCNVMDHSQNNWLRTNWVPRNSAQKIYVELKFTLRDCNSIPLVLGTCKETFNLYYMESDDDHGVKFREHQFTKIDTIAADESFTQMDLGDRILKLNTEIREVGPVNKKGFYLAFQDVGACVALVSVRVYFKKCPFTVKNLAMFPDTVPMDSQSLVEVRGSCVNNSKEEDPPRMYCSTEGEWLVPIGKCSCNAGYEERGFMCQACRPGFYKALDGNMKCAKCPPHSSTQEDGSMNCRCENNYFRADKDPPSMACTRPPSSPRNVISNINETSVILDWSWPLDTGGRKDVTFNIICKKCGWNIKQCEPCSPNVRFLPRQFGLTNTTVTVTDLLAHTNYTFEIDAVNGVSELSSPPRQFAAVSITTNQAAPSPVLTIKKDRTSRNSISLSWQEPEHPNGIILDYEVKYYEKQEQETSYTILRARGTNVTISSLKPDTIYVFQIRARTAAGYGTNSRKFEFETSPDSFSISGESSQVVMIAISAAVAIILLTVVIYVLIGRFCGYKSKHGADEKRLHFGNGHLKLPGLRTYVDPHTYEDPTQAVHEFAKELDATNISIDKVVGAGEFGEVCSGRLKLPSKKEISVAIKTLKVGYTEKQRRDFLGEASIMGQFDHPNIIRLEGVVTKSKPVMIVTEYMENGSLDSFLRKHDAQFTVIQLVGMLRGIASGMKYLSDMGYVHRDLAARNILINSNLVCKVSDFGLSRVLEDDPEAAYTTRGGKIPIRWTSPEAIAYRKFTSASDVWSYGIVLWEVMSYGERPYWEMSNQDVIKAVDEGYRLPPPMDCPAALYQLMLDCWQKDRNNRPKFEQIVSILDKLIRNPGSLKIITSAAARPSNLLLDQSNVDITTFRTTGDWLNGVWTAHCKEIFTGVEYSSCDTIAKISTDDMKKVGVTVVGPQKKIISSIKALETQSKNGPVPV

[17] = target: T2, Ephrin type-A receptor 3 (Homo sapiens); details: at 1 µM
[18] = target: Ephrin type-A receptor 4 (Homo sapiens) (UniProt P54764); details: at 0.1 µM
[19] = target: Ephrin type-A receptor 4 (Homo sapiens) (UniProt P54764); details: at 1 µM
[20] = target: T3, Ephrin type-B receptor 2 (Homo sapiens) (UniProt P29323); details: at 0.1 µM;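 further: reported as mean inhibition of EPHB2, from the GSK PKIS dataset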
T3 sequence (whole entry): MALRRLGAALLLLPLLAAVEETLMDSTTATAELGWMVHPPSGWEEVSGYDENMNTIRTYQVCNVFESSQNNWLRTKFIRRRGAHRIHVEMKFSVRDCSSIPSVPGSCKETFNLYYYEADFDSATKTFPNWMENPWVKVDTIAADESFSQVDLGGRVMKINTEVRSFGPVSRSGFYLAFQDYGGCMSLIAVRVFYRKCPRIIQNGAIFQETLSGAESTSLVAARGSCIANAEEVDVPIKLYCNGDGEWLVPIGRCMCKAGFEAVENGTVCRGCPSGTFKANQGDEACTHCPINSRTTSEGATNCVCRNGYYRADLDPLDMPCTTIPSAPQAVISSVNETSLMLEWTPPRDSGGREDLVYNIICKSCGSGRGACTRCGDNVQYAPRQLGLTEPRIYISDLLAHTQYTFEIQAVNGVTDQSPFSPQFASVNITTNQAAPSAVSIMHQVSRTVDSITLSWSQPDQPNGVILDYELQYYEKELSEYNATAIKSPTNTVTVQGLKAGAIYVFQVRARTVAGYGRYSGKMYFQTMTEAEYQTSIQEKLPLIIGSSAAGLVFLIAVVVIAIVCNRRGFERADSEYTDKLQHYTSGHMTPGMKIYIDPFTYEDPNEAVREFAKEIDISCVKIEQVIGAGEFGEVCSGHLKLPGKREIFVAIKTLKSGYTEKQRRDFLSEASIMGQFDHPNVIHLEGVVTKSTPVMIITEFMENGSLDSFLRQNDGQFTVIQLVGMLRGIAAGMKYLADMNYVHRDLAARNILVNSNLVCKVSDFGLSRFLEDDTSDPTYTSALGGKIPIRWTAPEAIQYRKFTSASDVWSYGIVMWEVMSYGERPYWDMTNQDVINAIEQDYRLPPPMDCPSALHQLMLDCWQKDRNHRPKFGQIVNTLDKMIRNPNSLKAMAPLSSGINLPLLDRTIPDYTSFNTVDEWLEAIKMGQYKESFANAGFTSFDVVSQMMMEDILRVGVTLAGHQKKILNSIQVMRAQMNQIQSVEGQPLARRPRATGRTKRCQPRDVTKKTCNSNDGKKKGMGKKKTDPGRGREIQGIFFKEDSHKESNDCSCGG

Sequence of Tyrosine-protein kinase CSK (Homo sapiens) (P41240 2-450 limits assumed): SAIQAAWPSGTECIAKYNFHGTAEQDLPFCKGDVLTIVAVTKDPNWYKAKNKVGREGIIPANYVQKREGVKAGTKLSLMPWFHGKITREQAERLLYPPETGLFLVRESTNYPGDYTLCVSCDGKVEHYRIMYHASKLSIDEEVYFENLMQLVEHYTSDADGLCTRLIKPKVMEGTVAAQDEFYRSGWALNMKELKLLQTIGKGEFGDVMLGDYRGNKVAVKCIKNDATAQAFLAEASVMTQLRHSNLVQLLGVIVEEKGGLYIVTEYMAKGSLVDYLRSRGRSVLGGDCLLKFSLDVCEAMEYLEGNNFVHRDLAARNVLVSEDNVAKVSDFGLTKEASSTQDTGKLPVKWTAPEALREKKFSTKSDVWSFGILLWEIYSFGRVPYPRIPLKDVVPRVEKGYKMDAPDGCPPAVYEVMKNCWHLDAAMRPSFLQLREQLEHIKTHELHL
Sequence of Ephrin type-A receptor 4 (Homo sapiens) (P54764 whole entry): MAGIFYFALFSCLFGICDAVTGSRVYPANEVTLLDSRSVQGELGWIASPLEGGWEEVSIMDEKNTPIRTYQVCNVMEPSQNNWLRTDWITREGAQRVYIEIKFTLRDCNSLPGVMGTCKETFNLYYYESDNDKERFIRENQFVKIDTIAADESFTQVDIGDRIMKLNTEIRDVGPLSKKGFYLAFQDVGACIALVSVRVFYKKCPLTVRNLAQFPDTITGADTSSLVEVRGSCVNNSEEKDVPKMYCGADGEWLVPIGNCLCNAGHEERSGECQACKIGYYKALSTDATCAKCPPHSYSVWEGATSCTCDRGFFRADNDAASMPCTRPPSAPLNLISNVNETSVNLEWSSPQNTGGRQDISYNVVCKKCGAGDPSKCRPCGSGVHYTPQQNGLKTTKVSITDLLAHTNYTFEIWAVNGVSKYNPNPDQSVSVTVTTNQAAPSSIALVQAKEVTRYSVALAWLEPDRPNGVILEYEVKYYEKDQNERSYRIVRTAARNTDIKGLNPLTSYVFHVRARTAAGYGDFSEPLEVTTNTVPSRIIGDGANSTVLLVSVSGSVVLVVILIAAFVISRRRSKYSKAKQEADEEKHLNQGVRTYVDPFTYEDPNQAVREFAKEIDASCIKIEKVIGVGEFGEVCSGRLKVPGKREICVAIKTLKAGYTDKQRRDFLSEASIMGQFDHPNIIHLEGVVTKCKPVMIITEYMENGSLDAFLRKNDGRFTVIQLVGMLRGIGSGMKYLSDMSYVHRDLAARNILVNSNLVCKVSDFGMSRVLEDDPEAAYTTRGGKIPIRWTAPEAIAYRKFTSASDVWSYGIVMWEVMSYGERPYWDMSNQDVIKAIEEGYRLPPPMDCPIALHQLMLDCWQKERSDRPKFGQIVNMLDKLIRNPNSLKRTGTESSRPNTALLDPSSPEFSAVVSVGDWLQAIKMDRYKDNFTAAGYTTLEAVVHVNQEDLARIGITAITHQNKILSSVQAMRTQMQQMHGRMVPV
Sequence of Epidermal growth factor receptor (Homo sapiens), P00533 [L858R] (P00533 whole entry L858R): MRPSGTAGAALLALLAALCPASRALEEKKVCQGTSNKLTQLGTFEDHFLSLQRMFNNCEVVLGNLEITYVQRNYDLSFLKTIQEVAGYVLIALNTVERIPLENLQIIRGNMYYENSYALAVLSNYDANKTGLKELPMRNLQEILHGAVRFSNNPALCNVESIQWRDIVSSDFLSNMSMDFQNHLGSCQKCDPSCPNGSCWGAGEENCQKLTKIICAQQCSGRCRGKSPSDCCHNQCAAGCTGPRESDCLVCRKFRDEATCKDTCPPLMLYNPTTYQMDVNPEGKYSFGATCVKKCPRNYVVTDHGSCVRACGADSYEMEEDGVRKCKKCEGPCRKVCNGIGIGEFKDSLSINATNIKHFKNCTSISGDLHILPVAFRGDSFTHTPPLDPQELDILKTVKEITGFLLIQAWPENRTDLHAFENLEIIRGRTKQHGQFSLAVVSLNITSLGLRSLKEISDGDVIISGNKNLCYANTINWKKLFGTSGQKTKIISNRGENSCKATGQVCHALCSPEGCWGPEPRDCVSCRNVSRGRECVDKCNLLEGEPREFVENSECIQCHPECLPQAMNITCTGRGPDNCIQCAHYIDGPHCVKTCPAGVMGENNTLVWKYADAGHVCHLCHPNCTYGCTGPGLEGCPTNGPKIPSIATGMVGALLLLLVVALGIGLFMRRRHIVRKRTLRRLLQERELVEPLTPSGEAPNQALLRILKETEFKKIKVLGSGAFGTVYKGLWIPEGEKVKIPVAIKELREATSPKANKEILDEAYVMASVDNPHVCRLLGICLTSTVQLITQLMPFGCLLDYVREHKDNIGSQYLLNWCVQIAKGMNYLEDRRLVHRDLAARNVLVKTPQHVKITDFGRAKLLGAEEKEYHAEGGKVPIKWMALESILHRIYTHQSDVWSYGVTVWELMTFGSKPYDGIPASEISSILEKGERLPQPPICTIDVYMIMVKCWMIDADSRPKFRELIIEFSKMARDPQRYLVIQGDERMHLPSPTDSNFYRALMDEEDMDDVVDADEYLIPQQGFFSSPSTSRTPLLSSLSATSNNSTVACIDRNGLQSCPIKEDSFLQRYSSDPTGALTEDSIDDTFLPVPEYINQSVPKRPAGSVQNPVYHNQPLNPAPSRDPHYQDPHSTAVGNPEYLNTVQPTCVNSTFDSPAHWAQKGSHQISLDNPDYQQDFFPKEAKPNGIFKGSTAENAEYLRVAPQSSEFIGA
Sequence of Epidermal growth factor receptor (Homo sapiens) (P00533 whole entry): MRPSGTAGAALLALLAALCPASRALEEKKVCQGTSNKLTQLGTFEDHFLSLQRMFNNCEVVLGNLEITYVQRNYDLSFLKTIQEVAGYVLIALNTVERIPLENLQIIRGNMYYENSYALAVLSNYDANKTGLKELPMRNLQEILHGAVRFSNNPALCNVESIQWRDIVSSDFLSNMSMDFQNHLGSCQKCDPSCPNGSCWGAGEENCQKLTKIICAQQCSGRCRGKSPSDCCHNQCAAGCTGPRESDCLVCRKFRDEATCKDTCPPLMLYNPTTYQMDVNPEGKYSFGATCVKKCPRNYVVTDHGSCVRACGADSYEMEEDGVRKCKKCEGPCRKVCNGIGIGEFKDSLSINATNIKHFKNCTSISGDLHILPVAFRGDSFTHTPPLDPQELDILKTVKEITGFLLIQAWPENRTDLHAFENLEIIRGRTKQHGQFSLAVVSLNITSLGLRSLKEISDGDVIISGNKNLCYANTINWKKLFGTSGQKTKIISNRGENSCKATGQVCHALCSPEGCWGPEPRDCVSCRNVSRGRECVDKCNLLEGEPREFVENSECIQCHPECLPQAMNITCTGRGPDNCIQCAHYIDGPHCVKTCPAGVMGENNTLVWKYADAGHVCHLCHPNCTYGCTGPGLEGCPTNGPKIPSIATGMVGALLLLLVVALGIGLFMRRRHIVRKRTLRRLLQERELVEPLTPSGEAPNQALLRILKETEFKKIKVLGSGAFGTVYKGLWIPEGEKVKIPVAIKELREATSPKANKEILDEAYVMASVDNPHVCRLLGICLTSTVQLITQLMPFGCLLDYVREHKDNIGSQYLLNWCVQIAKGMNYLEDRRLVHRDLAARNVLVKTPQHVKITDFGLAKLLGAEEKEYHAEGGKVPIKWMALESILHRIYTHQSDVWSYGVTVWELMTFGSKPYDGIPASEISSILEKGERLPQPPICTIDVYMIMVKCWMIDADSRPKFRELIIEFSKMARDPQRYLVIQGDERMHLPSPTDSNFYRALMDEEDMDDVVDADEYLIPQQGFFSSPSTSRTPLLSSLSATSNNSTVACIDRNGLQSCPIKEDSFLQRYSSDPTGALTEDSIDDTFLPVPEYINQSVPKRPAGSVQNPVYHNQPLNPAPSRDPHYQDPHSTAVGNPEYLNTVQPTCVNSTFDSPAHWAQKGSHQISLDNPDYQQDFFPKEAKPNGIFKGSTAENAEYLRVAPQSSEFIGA
Sequence of Epidermal growth factor receptor (Homo sapiens), P00533 [L858R,T790M] (P00533 whole entry T790M/L858R, looked up): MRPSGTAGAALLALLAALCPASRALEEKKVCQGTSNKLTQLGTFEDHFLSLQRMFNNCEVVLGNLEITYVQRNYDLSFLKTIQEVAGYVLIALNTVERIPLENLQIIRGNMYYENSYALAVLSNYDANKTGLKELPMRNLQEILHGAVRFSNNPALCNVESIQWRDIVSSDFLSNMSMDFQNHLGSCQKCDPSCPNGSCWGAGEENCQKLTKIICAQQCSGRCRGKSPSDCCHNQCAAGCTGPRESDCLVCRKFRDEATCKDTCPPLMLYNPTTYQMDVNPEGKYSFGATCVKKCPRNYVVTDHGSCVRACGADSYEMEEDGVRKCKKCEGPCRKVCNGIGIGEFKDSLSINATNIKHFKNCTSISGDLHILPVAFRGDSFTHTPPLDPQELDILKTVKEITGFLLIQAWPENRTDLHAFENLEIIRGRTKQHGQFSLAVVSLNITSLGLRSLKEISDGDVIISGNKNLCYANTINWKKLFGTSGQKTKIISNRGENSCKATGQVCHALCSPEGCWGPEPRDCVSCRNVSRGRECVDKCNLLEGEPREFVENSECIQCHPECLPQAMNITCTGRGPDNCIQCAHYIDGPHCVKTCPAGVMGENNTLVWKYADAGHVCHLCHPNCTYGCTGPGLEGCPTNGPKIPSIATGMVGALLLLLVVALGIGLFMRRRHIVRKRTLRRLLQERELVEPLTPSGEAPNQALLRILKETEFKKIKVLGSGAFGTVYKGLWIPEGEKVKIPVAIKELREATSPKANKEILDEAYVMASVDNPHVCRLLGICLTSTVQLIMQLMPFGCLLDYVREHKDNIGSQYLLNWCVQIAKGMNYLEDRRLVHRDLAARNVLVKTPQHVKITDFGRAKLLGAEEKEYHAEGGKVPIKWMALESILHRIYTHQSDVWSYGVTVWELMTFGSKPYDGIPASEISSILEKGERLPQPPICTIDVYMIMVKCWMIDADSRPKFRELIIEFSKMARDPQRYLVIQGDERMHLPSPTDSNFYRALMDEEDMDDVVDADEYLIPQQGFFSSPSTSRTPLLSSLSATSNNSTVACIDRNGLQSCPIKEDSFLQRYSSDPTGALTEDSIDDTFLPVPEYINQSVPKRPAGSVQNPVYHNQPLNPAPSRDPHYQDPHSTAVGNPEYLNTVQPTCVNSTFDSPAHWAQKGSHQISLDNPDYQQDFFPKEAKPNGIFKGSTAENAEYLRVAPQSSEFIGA

| Compound | inhibition [1] [%] | inhibition [2] [%] | inhibition [3] [%] | inhibition [4] [%] | inhibition [5] [%] | inhibition [6] [%] | inhibition [7] [%] | inhibition [8] [%] | inhibition [9] [%] | inhibition [10] [%] | inhibition [11] [%] | inhibition [12] [%] | inhibition [13] [%] | inhibition [14] [%] | inhibition [15] [%] | inhibition [16] [%] | inhibition [17] [%] | inhibition [18] [%] | inhibition [19] [%] | inhibition [20] [%] |
| --- | --- | --- | --- | --- | --- | --- | --- | --- | --- | --- | --- | --- | --- | --- | --- | --- | --- | --- | --- | --- |
| O=S(=O)(CCNCc1ccc(-c2ccc3ncnc(Nc4ccc(OCc5cccc(F)c5)c(Cl)c4)c3c2)o1)c1ccccc1 | 6.6 | 5.04 | 6.18 | 65.3 | 83.3 | 32.6 | 79.5 | 39.2 | 78.2 | 2.92 | 6.26 | 1.22 | 1.97 | 1.86 | 1.73 | 4.61 | 6.18 | 5.63 | 13.3 | 14.7 |
| c1cc(-c2cnn3nc(N4CCOCC4)ccc23)nc(NC2CC2)n1 | 5.31 | 1.38 | 3.9 | 4.04 | 6.33 | 5.72 | 2.16 | 3.88 | 2.28 | 2.15 | 0.49 | 1.11 | 1.53 | 2.12 | 0.18 | 5.23 | 5.8 | 10.2 | 10.9 | 10.2 |
| O=C(O[C@H]1CN[C@H](C#Cc2cc3ncnc(Nc4ccc(Cc5ccccc5)cc4)c3s2)C1)N1CCOCC1 | 2.39 | -1.8 | -1.26 | 27.8 | 69.9 | 1.68 | 11.4 | 15.1 | 26.9 | 1.18 | 10.5 | -1.96 | -1.31 | -0.49 | -1.09 | 2.25 | 3.5 | 3.73 | 5.5 | 7.69 |
| CC(C)(CO)CNC(=O)c1ccc2c(c1)/C(=N/Nc1ccc(S(N)(=O)=O)cc1)C(=O)N2 | -0.3 | -1.82 | 3.39 | 5.33 | 5.03 | -3.09 | -0.53 | -0.63 | -0.88 | -1.56 | -0.95 | -1.33 | -1.42 | -2.4 | -2.69 | -0.22 | 1.81 | -0.06 | 10.3 | -4.35 |
| CCn1cc(-c2ccnc3[nH]ccc23)c(-c2cccc(NC(=O)Nc3ccc(OCc4ccccc4)cc3)c2)n1 | 2.9 | 2.59 | 21 | -1.36 | 2.86 | -3.83 | -3.23 | -1.65 | 2.37 | -1.87 | -1.25 | 0.93 | -1.31 | 1.83 | 0.05 | 0.1 | 1.02 | 0.23 | 3.4 | -2.33 |
| Nc1ncc(-c2cccc(S(N)(=O)=O)c2)c2scc(-c3ccc(F)c(Cl)c3)c12 | 73.3 | 2.61 | 11.2 | 0.5 | 14.2 | 5.06 | 23.1 | 5.17 | 10.2 | 3.18 | 5.52 | 1.23 | 3.47 | 41 | 89.7 | 27.4 | 68.6 | 54.9 | 92 | 67.8 |
| N#Cc1c(NC(=O)c2ccc(F)cc2)sc2c1CCCC2 | 0.65 | 0.36 | -0.2 | 0.63 | 1.78 | 0.66 | 2.49 | -0.06 | -1.78 | -0.49 | -0.08 | -2.24 | 0.47 | -2.58 | -2.61 | 1.47 | 2.8 | 4.24 | 2.26 | 2.69 |
| c1ccc(COc2ccc(Nc3ncnc4ccc(-c5ccco5)cc34)cc2)cc1 | 1.89 | 0.26 | 1.14 | 64.3 | 86.1 | 9.89 | 39.4 | 22.1 | 36.1 | 1.47 | 5 | -0.19 | -1.64 | 0.9 | -0.47 | -0.08 | 0.71 | 0.05 | 2.86 | – |
| CCOc1ccc2c(-c3ccnc(Nc4cccc(C(F)(F)F)c4)n3)cnn2n1 | 1.6 | 4.46 | 6.02 | 0.09 | 1.97 | 0.87 | -1.72 | 1.44 | -0.42 | -0.02 | -0.36 | 0.8 | 0.09 | 1.2 | 0.67 | 1.59 | 5.76 | 6.67 | 9.91 | 7.74 |
| O=C(Nc1n[nH]c2cc(-c3ccc(F)cc3)ccc12)C1CC1 | 5.61 | 2.28 | 1.71 | -1.79 | 4.27 | 0.24 | 4.19 | 1.33 | 2.33 | 1.54 | 1.6 | 1.46 | 1.41 | -2.34 | -1.62 | 2.89 | 4.36 | 7.63 | 4.17 | 6.99 |
| COc1ccc(-c2nn3ncccc3c2-c2ccnc(Nc3ccc4c(c3)OCCO4)n2)cc1 | 2.25 | 17.7 | 79.8 | 0.51 | 34.1 | 8.22 | 57.4 | 5.78 | 34.3 | 0.7 | 5.19 | 0.11 | 17.8 | -0.24 | 0.86 | -1.04 | 0.38 | 0.61 | 13.8 | 1.72 |
| Cc1cccc(Nc2ncc(-c3ccccc3)o2)c1 | 0.89 | 0.22 | 0.44 | 2.11 | 2.82 | 0.79 | 2.98 | -0.45 | 1.8 | 0.73 | 2.62 | -0.51 | 1.2 | 2.27 | 1.53 | 2.3 | 2.7 | 5.68 | 5.88 | 0.55 |
| CCn1c(-c2nonc2N)nc2cnc(Oc3cccc(NC(=O)c4ccc(N(C)C)cc4)c3)cc21 | -0.54 | 1.4 | 1.45 | 2.76 | 1.68 | 1.49 | 1.2 | 1.12 | -0.57 | 0.09 | 0.52 | -1.54 | -0.4 | -2.08 | -3.39 | 2.26 | 4.01 | 4.68 | -0.31 | 5.07 |
